Compounds with a hit are over-represented: about 14% of the library has one in this group of screens.
Pf growth 96h = Primary qHTS for delayed death inhibitors of the malarial parasite plastid, 96 hour incubation. P. falciparum luciferase reporter growth, 96 h. Potency, µM (series often up to 28.7 µM), hits mostly inhibitors. actives 6.9% (n = 320,000)
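Readout is luminescence from an integrated firefly luciferase in P. falciparum. Red cells, 2% hematocrit and 0.05% parasitemia final, were cultured with compound through two parasite generations (96 hours) at 37 C, 5% CO2.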
Giardia FBPA inh = qHTS Assay for Inhibitors of Fructose-1,6-bisphosphate Aldolase from Giardia Lamblia; A8B2U2; purified Giardia FBPA; Potency, µM (doses to about 59.6 µM), most hits filed as inhibitors; actives 0.71% (n = 290,000); AID 2451, 2010; further: nearly all actives have a fitted effect of over 55% in size
Target sequence (A8B2U2 whole entry, looked up): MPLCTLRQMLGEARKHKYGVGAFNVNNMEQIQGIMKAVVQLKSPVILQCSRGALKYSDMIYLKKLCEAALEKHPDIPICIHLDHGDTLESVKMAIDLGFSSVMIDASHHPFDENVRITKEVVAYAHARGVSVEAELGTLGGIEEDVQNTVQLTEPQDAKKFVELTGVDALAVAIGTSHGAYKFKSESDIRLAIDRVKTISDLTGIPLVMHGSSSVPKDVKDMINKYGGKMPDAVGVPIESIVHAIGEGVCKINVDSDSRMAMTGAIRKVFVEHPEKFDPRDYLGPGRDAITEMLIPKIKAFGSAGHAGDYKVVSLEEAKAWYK
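40 nM FBPA preincubated 10 min at RT with compound (up to 57.5 uM final), then substrate plus GAPDH/TPI/NAD/arsenate coupling and diaphorase/resazurin added. Fluorescence read after 20 min at RT, 525/598 nm.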
Sm TGR block = qHTS Assay for the Inhibitors of Schistosoma Mansoni Peroxiredoxins; Schistosoma mansoni thioredoxin glutathione reductase (TGR), Q962Y6; purified TGR, DTNB reduction, TNB absorbance 405 nm; Potency, µM (series often up to 114 µM), actives largely listed as inhibitors; actives 3% (n = 360,000); further: nearly all actives have a fitted effect of over 60% in size
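Kinetic colorimetric format: TGR-catalysed, NADPH-driven DTNB reduction monitored via TNB absorbance. Enzyme dispensed at 20 nM; compound exposure 15 min at room temperature before reaction start.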
HCMV antiviral = qHTS Assay for inhibitors of the human cytomegalovirus (HCMV); HFF cells, HCMV-luciferase reporter, 72 h; active compounds read low; activity change, negative = inhibition, % at 57.5 µM; actives 4.5% (n = 410,000); in the data active means activity change below about -60%; inconclusive means no clear call, values can overlap the other calls; inactive means above about -39%
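After 16 h attachment at 37C, HFF cells received test compound and HCMV-luciferase (1 PFU/cell); reporter luminescence read 72 h later, data normalized against buffer-only and known inhibitor Salinomycin.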
Pf growth 48h = Primary qHTS for delayed death inhibitors of the malarial parasite plastid, 48 hour incubation; Potency, µM (highest dose often 28.7 µM), most hits filed as inhibitors; actives 5.9% (n = 310,000); AID 504832, 2011; P. falciparum luciferase growth in erythrocytes, 48 h
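Read-out is firefly luciferase luminescence from an integrated reporter in P. falciparum, so falling signal marks reduced parasite growth. Infected erythrocytes were at 2% hematocrit and 0.1% parasitemia (final) in Albumax-supplemented RPMI 1640.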
Numbers stand for hits. Unless noted, the call rests on the fitted dose curve; in most records, active means well fitted curve in the direction sought with a large enough effect; inconclusive means small, poorly fitted or top-dose-only effect, or another doubt; inactive means no such curve, though single readings can be large; an effect the other way counts as inactive or inconclusive.

`CCCCNC(=O)c1nc2cc(C)c(C)cc2nc1-c1cccc(OC)c1` gave HCMV antiviral inactive.
Cc1cccc(N/C(N)=N/c2nc(C(F)(F)F)cc(=O)[nH]2)c1C was read as Pf growth 96h inactive, Giardia FBPA inh inactive, Sm TGR block inactive, HCMV antiviral -104 and Pf growth 48h inactive.
For OCCN(CCO)CC(O)COc1ccc(C23CC4CC(CC(C4)C2)C3)cc1 (centres undefined) the results were Pf growth 96h inactive, Giardia FBPA inh inactive, Sm TGR block inactive, HCMV antiviral -62 and Pf growth 48h inactive.
`COc1ccc(C(=O)CCC(=O)O)c2ccccc12` gave Pf growth 96h inactive and Pf growth 48h inactive.
Screening Cc1cccc(OC(C)C(=O)Nc2nccs2)c1 (centres undefined) returned Pf growth 96h inactive, Sm TGR block inactive, HCMV antiviral inactive and Pf growth 48h inactive.
For CCCC1=Nc2cc(C(=O)N3CCCC3)ccc2Sc2ccc(C)cc21 the results were Pf growth 96h inactive, Giardia FBPA inh inactive, Sm TGR block inactive, HCMV antiviral inactive and Pf growth 48h 12µM.
`CCC(=NCc1ccco1)c1c(O)n(C2CCCCC2)c(=O)[nH]c1=O` gave Pf growth 96h inconclusive, Giardia FBPA inh inactive, Sm TGR block inactive, HCMV antiviral inactive and Pf growth 48h inconclusive.
COC(=O)c1c(NC(=O)COc2ccc(OC)cc2)sc2c1CCC(C)C2 (centres undefined) was read as Sm TGR block inactive and HCMV antiviral inactive.
`O=C(Cc1ccccn1)c1ccccc1` gave Pf growth 96h inconclusive, Sm TGR block inconclusive, HCMV antiviral inactive and Pf growth 48h inconclusive.
Screening CCN1CCN(Cc2c(O)ccc3c(C)c(-c4ccc(OC)cc4)c(=O)oc23)CC1 returned Sm TGR block inactive and HCMV antiviral inactive.
Screening COc1ccc(S(=O)(=O)N2CCC(C(=O)N[C@H](C(=O)NC3CCCC3)C(C)C)CC2)cc1 returned Pf growth 96h inactive, Sm TGR block 89µM, HCMV antiviral inactive and Pf growth 48h inactive.
Screening OCCC1CN(Cc2ccc3c(c2)CCO3)CCN1C1CCCC1 (centres undefined) returned Pf growth 96h inactive, Giardia FBPA inh inactive, HCMV antiviral -74 and Pf growth 48h inactive.
`COc1cc(CN2CCCC(C(=O)c3ccc4c5c(cccc35)CC4)C2)cc(OC)c1O` (centres undefined) gave Pf growth 96h inactive, Giardia FBPA inh 7.9µM, Sm TGR block 14µM, HCMV antiviral inactive and Pf growth 48h inactive.
For COc1ccc(OCC(O)CNC(=O)c2cccs2)cc1 (centres undefined) the results were Pf growth 96h inactive, Giardia FBPA inh inactive, Sm TGR block inactive, HCMV antiviral inactive and Pf growth 48h inactive.
CC(C)(C)c1ccc(CNc2cc(N3CCOCC3)ccc2[N+](=O)[O-])cc1 was read as Pf growth 96h inactive, Giardia FBPA inh inactive, Sm TGR block inactive, HCMV antiviral inactive and Pf growth 48h 13µM.
For CC(C)c1ccc(CN2C(=O)C(n3ccc4ccccc43)c3ccccc32)cc1 (centres undefined) the results were HCMV antiviral inactive.
Cc1cc(=O)n2nc(N3CCC(C(=O)NCc4ccccc4Cl)CC3)sc2n1 was read as Pf growth 96h 12µM, Giardia FBPA inh inactive, Sm TGR block inactive, HCMV antiviral inactive and Pf growth 48h inconclusive.
For C=CCN1C[C@@H](C)N([C@H](c2ccc(C(=O)N(CC)CC)cc2)c2cccc(OC)c2)C[C@@H]1C the results were Giardia FBPA inh inactive.
Screening CCC1Sc2ccc(S(=O)(=O)CCC(=O)Nc3ccc(NC(C)=O)cc3)cc2NC1=O (centres undefined) returned Pf growth 96h 6.6µM, Giardia FBPA inh inactive, Sm TGR block inactive, HCMV antiviral inactive and Pf growth 48h inactive.
CNCCCC12CCC(c3ccccc31)c1ccccc12 was read as Pf growth 96h inconclusive, Giardia FBPA inh inactive, Sm TGR block inactive, HCMV antiviral inconclusive and Pf growth 48h 11.7µM.

Screening data as filed in PubChem.
